Measured values from the supplement of paper PMC10849652.
Of roughly 7,900 targets only a part is listed; those with a hit were picked by preference. About 0.6% of all pairs of compound and target were hits. Unmarked numbers belong to inactive results.

Key:
Assay in all cases: log2 fold change, soluble protein after heating vs DMSO (PISA); higher = thermal stabilisation; K562 cells, 10 uM, 30 min; active = over 0.2 and 3.5 SD of the protein, either way, in both replicates (recomputed)
[1] = compound: COC1=CC=C(C=C1)CN2C=CC3=C2C=C(C=C3)C(=O)NO
Method in brief: (§1)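 K562 cells at 2×10^6 cells/mL were exposed to 10 μM compound for 30 min, then aliquots were heated for 3 min across 48°C-58°C, pooled, and extracted in PBS containing 0.5% NP-40 at 4°C. The supernatant after 21,000xg for 90 min was taken as soluble protein and measured by TMTpro 16plex LC-MS/MS with channel sums equalised. Thermal stability is reported relative to control samples, with values from duplicates. Fold changes are given on a log2 scale.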

filanesib = compound: CON(C)C(=O)N1N=C(c2cc(F)ccc2F)S[C@@]1(CCCN)c1ccccc1 [filanesib]
Method in brief: as §1

zotarolimus = compound: CO[C@H]1C[C@@H]2CC[C@@H](C)[C@@](O)(O2)C(=O)C(=O)N2CCCC[C@H]2C(=O)O[C@H]([C@H](C)C[C@@H]2CC[C@H](n3cnnn3)[C@H](OC)C2)CC(=O)[C@H](C)/C=C(\C)[C@@H](O)[C@@H](OC)C(=O)[C@H](C)C[C@H](C)/C=C/C=C/C=C/1C [zotarolimus]
Method in brief: as §1

idasanutlin = compound: COc1cc(C(=O)O)ccc1NC(=O)[C@@H]1N[C@@H](CC(C)(C)C)[C@](C#N)(c2ccc(Cl)cc2F)[C@H]1c1cccc(Cl)c1F [idasanutlin]
Method in brief: as §1

alisertib = compound: COc1cc(Nc2ncc3c(n2)-c2ccc(Cl)cc2C(c2c(F)cccc2OC)=NC3)ccc1C(=O)O [alisertib]
Method in brief: as §1

[2] = compound: COc1cc2nc(-c3cc(F)ccc3O)nc(N[C@@H]3CNC[C@H]3C(C)(C)O)c2cc1OC
Method in brief: as §1

gefitinib = compound: COc1cc2ncnc(Nc3ccc(F)c(Cl)c3)c2cc1OCCCN1CCOCC1 [gefitinib]
Method in brief: as §1

[3] = compound: COc1cccc2cc(-c3nc([C@H]4CC[C@H](C(=O)O)CC4)n4ncnc(N)c34)[nH]c12
Method in brief: as §1

lapatinib = compound: CS(=O)(=O)CCNCc1ccc(-c2ccc3ncnc(Nc4ccc(OCc5cccc(F)c5)c(Cl)c4)c3c2)o1 [lapatinib]
Method in brief: as §1

pictilisib = compound: CS(=O)(=O)N1CCN(Cc2cc3nc(-c4cccc5[nH]ncc45)nc(N4CCOCC4)c3s2)CC1 [pictilisib]
Method in brief: as §1

[4] = compound: CS(=O)(=O)c1ccc(-c2cnc(N)c(C(=O)Nc3ccccc3)n2)cc1
Method in brief: as §1

crizotinib = compound: C[C@@H](Oc1cc(-c2cnn(C3CCNCC3)c2)cnc1N)c1c(Cl)ccc(F)c1Cl [crizotinib]
Method in brief: as §1

[5] = compound: C[C@@H]1COCCN1C2=NC(=NC(=C2)C3(CC3)S(=O)(=O)C)C4=C5C=CNC5=CC=C4
Method in brief: as §1

[6] = compound: C[C@H](C1=CC=C(C=C1)C(=O)NC2=C3C=CNC3=NC=C2)N
Method in brief: as §1

duvelisib = compound: C[C@H](Nc1ncnc2nc[nH]c12)c1cc2cccc(Cl)c2c(=O)n1-c1ccccc1 [duvelisib]
Method in brief: as §1

gandotinib = compound: Cc1cc(Nc2cc(CN3CCOCC3)c3nc(C)c(Cc4ccc(Cl)cc4F)n3n2)n[nH]1 [gandotinib]
Method in brief: as §1

tozasertib = compound: Cc1cc(Nc2cc(N3CCN(C)CC3)nc(Sc3ccc(NC(=O)C4CC4)cc3)n2)n[nH]1 [tozasertib]
Method in brief: as §1

[7] = compound: Cc1cc(SCc2sc(-c3ccc(C(F)(F)F)cc3)nc2C)ccc1OCC(=O)O
Method in brief: as §1

doramapimod = compound: Cc1ccc(-n2nc(C(C)(C)C)cc2NC(=O)Nc2ccc(OCCN3CCOCC3)c3ccccc23)cc1 [doramapimod]
Method in brief: as §1

ispinesib = compound: Cc1ccc(C(=O)N(CCCN)[C@@H](c2nc3cc(Cl)ccc3c(=O)n2Cc2ccccc2)C(C)C)cc1 [ispinesib]
Method in brief: as §1

Sequence of UniProt P31150 (P31150 whole entry, looked up): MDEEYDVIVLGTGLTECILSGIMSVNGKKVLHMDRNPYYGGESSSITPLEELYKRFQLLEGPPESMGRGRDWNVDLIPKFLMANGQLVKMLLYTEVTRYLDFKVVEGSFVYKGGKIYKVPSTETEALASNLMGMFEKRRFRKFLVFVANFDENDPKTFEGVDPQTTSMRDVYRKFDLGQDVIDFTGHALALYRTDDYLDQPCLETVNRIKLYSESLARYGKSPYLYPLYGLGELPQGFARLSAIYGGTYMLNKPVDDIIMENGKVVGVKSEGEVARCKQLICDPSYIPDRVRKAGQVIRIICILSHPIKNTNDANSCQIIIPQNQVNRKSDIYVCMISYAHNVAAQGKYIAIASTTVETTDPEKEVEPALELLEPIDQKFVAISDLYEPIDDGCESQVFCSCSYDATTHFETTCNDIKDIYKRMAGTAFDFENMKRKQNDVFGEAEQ
Sequence of UniProt Q1KMD3 (Q1KMD3 whole entry, looked up): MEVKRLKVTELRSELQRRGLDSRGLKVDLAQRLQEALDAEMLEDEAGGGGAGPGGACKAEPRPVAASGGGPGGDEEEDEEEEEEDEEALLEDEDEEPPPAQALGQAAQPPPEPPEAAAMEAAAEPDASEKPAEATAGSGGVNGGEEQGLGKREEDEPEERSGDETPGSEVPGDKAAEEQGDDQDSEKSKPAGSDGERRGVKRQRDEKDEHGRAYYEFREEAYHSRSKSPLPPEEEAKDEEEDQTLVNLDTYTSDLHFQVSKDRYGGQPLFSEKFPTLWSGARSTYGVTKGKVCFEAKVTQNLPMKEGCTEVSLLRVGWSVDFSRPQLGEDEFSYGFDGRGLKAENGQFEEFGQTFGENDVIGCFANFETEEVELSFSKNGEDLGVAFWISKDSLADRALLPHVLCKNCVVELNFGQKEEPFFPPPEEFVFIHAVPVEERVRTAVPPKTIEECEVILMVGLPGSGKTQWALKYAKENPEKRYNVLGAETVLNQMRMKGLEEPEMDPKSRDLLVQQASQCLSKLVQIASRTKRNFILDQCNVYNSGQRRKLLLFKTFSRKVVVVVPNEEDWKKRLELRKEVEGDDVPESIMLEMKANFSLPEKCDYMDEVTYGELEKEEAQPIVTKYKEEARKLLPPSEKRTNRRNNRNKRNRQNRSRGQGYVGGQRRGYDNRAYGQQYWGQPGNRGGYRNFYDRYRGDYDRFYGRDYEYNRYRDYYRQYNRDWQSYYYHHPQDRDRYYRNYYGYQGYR
Sequence of UniProt P22087 (P22087 whole entry, looked up): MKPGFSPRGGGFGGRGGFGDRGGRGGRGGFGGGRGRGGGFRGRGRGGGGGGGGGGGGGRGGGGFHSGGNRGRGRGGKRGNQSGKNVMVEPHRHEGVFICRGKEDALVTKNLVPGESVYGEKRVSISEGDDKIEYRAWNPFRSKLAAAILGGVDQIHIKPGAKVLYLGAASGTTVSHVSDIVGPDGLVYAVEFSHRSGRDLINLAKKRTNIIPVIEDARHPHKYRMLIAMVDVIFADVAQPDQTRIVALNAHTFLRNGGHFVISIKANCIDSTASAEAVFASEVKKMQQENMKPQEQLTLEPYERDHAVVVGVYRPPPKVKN
Sequence of UniProt P52597 (P52597 whole entry, looked up): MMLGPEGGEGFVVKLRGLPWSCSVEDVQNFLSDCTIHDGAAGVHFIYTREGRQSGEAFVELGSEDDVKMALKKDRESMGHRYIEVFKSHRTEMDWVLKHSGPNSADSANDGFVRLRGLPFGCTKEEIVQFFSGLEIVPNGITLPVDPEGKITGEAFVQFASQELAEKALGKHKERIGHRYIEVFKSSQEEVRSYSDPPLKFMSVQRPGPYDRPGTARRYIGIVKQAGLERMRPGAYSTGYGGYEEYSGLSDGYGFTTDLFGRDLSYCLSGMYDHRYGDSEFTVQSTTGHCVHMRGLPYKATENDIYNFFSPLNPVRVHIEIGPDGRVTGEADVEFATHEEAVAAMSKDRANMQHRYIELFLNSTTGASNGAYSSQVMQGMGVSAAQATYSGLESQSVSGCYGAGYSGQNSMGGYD
Sequence of UniProt P55084 (P55084 whole entry, looked up): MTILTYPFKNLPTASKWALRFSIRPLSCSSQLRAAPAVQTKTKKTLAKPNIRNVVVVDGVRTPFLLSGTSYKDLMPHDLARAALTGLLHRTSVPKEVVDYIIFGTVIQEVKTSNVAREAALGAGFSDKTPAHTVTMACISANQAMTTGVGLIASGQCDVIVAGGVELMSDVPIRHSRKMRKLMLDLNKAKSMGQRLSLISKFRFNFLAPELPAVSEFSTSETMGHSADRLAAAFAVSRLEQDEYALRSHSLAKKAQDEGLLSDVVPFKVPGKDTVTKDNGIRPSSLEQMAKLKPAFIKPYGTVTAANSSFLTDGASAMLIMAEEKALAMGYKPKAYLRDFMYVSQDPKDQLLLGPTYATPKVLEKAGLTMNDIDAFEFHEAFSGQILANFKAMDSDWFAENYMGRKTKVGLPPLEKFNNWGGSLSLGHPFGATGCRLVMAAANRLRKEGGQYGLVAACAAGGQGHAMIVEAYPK
Sequence of UniProt P16278 (P16278 whole entry, looked up): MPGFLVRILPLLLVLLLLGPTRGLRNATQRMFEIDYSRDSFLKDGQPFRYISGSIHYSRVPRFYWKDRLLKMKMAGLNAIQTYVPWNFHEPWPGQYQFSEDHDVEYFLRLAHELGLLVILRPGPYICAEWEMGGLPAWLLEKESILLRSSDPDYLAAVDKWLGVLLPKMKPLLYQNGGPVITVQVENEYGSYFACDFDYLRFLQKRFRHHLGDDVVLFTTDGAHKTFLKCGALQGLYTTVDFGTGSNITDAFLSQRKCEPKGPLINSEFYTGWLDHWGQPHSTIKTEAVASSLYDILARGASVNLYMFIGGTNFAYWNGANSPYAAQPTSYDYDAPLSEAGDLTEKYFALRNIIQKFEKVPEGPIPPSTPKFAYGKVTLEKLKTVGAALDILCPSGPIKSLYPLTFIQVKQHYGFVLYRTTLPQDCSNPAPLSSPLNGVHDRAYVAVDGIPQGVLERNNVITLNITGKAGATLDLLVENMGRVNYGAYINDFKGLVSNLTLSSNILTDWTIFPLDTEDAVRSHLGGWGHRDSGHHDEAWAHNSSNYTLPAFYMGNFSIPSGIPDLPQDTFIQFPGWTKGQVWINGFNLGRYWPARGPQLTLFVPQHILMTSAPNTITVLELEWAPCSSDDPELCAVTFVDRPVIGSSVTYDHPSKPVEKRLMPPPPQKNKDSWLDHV
Sequence of UniProt P11142 (P11142 whole entry, looked up): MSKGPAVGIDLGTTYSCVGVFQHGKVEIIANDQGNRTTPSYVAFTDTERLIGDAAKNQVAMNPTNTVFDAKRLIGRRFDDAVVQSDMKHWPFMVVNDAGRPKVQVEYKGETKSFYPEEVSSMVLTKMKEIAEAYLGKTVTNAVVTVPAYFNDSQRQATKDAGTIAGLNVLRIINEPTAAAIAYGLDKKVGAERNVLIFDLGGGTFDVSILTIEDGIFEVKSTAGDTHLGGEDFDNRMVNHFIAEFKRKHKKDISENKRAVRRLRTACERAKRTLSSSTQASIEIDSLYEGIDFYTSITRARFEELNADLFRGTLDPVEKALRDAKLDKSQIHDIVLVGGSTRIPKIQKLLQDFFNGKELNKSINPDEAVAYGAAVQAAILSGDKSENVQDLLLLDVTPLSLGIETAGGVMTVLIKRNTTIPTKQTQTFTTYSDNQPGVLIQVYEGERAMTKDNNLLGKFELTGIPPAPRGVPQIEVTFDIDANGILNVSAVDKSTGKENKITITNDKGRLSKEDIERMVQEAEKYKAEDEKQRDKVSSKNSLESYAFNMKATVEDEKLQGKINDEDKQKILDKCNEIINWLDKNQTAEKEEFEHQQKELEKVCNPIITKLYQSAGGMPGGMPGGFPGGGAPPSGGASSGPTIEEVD
Sequence of UniProt P62879 (P62879 whole entry, looked up): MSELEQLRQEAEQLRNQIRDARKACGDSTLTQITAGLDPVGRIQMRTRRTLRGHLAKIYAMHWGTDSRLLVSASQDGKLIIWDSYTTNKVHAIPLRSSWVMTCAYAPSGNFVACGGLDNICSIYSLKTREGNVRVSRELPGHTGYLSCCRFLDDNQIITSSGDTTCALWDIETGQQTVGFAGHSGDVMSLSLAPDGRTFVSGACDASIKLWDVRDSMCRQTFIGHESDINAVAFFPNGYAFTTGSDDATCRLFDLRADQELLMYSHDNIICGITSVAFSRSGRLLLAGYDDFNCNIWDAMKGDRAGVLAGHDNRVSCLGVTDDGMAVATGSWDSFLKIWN
Sequence of UniProt P29083 (P29083 whole entry, looked up): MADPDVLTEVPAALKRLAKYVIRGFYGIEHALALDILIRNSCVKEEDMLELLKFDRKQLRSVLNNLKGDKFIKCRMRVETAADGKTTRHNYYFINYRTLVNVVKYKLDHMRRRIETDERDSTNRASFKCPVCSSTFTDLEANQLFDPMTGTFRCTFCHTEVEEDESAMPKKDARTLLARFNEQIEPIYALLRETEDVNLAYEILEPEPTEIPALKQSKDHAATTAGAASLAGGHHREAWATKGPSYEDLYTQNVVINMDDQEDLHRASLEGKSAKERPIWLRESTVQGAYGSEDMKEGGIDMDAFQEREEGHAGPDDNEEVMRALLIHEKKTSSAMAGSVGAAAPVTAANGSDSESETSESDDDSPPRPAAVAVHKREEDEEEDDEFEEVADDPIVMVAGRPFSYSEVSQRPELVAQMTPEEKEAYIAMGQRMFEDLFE
Sequence of UniProt Q70Z53 (Q70Z53 whole entry, looked up): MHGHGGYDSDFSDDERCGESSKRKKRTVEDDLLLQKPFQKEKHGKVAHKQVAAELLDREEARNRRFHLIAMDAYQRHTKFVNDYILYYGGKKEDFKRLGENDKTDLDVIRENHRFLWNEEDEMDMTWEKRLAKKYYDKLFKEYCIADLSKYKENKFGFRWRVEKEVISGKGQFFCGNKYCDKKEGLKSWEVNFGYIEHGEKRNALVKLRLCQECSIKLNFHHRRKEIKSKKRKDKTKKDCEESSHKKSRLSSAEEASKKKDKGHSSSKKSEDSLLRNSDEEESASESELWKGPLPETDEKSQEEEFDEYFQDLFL

Row | Target | log2 fold change [1] | log2 fold change (filanesib) | log2 fold change (zotarolimus) | log2 fold change (idasanutlin) | log2 fold change (alisertib) | log2 fold change [2] | log2 fold change (gefitinib) | log2 fold change [3] | log2 fold change (lapatinib) | log2 fold change (pictilisib) | log2 fold change [4] | log2 fold change (crizotinib) | log2 fold change [5] | log2 fold change [6] | log2 fold change (duvelisib) | log2 fold change (gandotinib) | log2 fold change (tozasertib) | log2 fold change [7] | log2 fold change (doramapimod) | log2 fold change (ispinesib)
1 | HADHB (UniProt P55084) | 0.248 | 0.094 | 0.038 | -0.263 | -0.026 | 0.217 | 0.17 | -0.085 | 0.086 | 0.383 | -0.087 | 0.109 | 0.099 | -0.023 | 0.229 | 0.083 | -0.112 | 0.138 | 0.167 | 0.199
2 | GNS (UniProt P15586) | -0.014 | -0.041 | -0.05 | -0.002 | -0.034 | -0.011 | 0.017 | 0.039 | -0.024 | 0.014 | 0.001 | -0.115 | 0.046 | -0.032 | 0.016 | 0.061 | 0.014 | -0.028 | 0.016 | -0.021
3 | GTF2E1 (UniProt P29083) | 0.042 | 0.01 | 0.004 | -0.032 | -0.026 | 0.06 | 0.013 | 0.012 | -0.037 | -0.002 | 0.008 | 0.02 | 0.118 | -0.088 | 0.035 | -0.011 | 0.046 | 0.059 | -0.03 | -0.028
4 | GOPC (UniProt Q9HD26) | -0.059 | 0.259 | 0.329 | 0.007 | -0.026 | 0.668 (active) | 0.137 | -0.146 | 0.15 | 0.08 | 0.218 | 0.293 | -0.043 | 0.294 | -0.003 | 0.101 | 0.144 | 0.091 | 0.061 | 0.038
5 | GDI1 (UniProt P31150) | -0.073 | -0.043 | 0.01 | -0.056 | -0.067 | 0.045 | -0.011 | 0.037 | -0.032 | -0.006 | 0.018 | 0.026 | 0.061 | -0.054 | 0.014 | -0.049 | 0.004 | -0.009 | -0.027 | 0.084
6 | FRA10AC1 isoform 3 (UniProt Q70Z53) | -0.022 | 0.179 | -0.049 | -0.319 | -0.033 | 0.068 | 0 | -0.005 | -0.064 | -0.11 | -0.082 | 0.201 | 0.059 | 0.029 | 0.07 | 0.189 | -0.123 | -0.116 | -0.044 | 
7 | GLUD1 (UniProt P00367) | -0.012 | -0.118 | -0.007 | -0.047 | -0.039 | -0.001 | 0.076 | 0.057 | 0.178 | 0.367 (active) | 0.16 | -0.016 | 0.058 | 0.005 | 0.006 | 0.141 | -0.071 | -0.057 | 0.048 | -0.048
8 | GCDH (UniProt Q92947) | 0.02 | -0.081 | 0.027 | -0.066 | -0.066 | -0.011 | 0.042 | 0.016 | -0.004 | -0.02 | 0.004 | 0.058 | 0.112 | -0.032 | 0.098 | 0.076 | -0.107 | -0.021 | -0.012 | 0.041
9 | GLYR1 (UniProt Q49A26) | -0.024 | 0.125 | -0.04 | 0 | 0.071 | -0.092 | 0.113 | -0.07 | 0.169 | -0.228 | 0.033 | 0.008 | -0.125 | 0.075 | -0.179 | 0.016 | -0.18 | -0.06 | 0.117 | -0.132
10 | HSPA8 (UniProt P11142) | -0.008 | -0.035 | 0.005 | 0.018 | -0.036 | -0.004 | 0.018 | -0.012 | -0.018 | -0.039 | 0.003 | 0.039 | -0.048 | -0.009 | -0.026 | 0.014 | 0.01 | -0.003 | -0.008 | 0.028
11 | H2AFX (UniProt P16104) | -0.06 | 0.393 | -0.3 | 0.484 | -0.007 | -0.136 | 0.049 | -0.361 | 0.054 | -0.215 | -0.09 | -0.096 | -0.39 | 0.479 | -0.128 | 0.087 | 0.073 | -0.078 | 0.348 | -0.222
12 | GLB1 (UniProt P16278) | 0.002 | -0.033 | 0.009 | -0.015 | -0.078 | -0.015 | 0.031 | 0.045 | 0.024 | 0.006 | 0.024 | -0.221 (active) | -0.074 | 0.007 | -0.022 | 0 | 0.036 | -0.004 | 0.013 | -0.255 (active)
13 | GNB2 (UniProt P62879) | -0.051 | 0.034 | -0.006 | -0.058 | -0.068 | 0.089 | 0.085 | -0.071 | 0 | 0.13 | 0.084 | 0.134 | 0.024 | -0.13 | 0.046 | -0.095 | 0.017 | 0 | 0.009 | 0.062
14 | FBL (UniProt P22087) | -0.154 | 0.664 | 0.034 | 0.441 | 0.006 | 0.077 | 0.059 | -0.069 | 0.11 | -0.093 | -0.054 | 0.075 | -0.266 | 0.379 | -0.084 | 0.124 | -0.043 | -0.01 | 0.279 | 0.097
15 | HNRNPF (UniProt P52597) | 0.059 | -0.03 | 0.046 | 0.073 | 0.03 | -0.036 | -0.034 | -0.026 | 0.008 | -0.088 | -0.016 | -0.152 | 0.047 | -0.004 | -0.061 | -0.07 | 0.071 | 0.119 | -0.03 | -0.092
16 | HNRNPUL2 (UniProt Q1KMD3) | -0.012 | 0.156 | -0.015 | 0.083 | -0.026 | 0.105 | -0.02 | 0.005 | -0.018 | 0.035 | -0.092 | -0.033 | -0.05 | 0.123 | -0.096 | -0.005 | -0.058 | 0.015 | 0.041 | 0.004
